The whole screen tested about 5,500 compounds, of which about 2,000 (36%) were called active. Inconclusive results (about 18%) are left out. No stated cut-off is given here; in the data, active means normalized growth mostly below about 0.91 (no sharp cut-off); inconclusive means no clear call, values can overlap the other calls; inactive means mostly above about 0.92. The list shows a part of the results.
Experiment: chemical genetic growth profiling, strain panel (AID 1159580);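 further: tested at 20 µM; growth read once vehicle control cultures reached saturation at 30 °C; 1 = growth at the plate median or of vehicle wells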
Conditions: growth OD

Measured: normalized growth

C/C=C/c1ccc2c(c1)OCO2
inactive: S. cerevisiae deletion strains, locus YJR075W, strain HOC1, stronger effect = lower value 1.01 | S. cerevisiae deletion strains, locus YKL009W, strain mrt4, stronger effect = lower value 1.02 | S. cerevisiae deletion strains, locus YKL068W, stronger effect = lower value 1 | S. cerevisiae deletion strains, locus YKL085W, strain MDH1 (second series), stronger effect = lower value 1.01 | S. cerevisiae deletion strains, locus YKL085W, strain MDH1, stronger effect = lower value 1.01 | S. cerevisiae deletion strains, locus YKL160W, strain elf1, stronger effect = lower value 1 | S. cerevisiae deletion strains, locus YKL190W, strain CNB1, stronger effect = lower value 1.01 | S. cerevisiae deletion strains, locus YKR001C, strain vps1, stronger effect = lower value 1.05 | S. cerevisiae deletion strains, locus YKR026C, strain gcn3, stronger effect = lower value 0.997 | S. cerevisiae deletion strains, locus YKR091W, strain srl3, stronger effect = lower value 1.01 | S. cerevisiae deletion strains, locus YLL001W, strain dnm1, stronger effect = lower value 1.01 | S. cerevisiae deletion strains, locus YLL026W, stronger effect = lower value 1.02 | S. cerevisiae deletion strains, locus YLL041C, strain sdh2, stronger effect = lower value 1.02 | S. cerevisiae deletion strains, locus YLR027C, strain aat2, stronger effect = lower value 1.02 | S. cerevisiae deletion strains, locus YLR039C, strain RIC1, stronger effect = lower value 1.07 | S. cerevisiae deletion strains, locus YLR058C, strain SHM2, stronger effect = lower value 1.01 | S. cerevisiae deletion strains, locus YLR102C, strain apc9, stronger effect = lower value 1.01 | S. cerevisiae deletion strains, locus YLR113W, strain HOG1, stronger effect = lower value 0.976 | S. cerevisiae deletion strains, locus YLR221C, strain rsa3, stronger effect = lower value 0.994 | S. cerevisiae deletion strains, locus YLR258W, strain gsy2, stronger effect = lower value 1.02 | S. cerevisiae deletion strains, locus YLR262C, strain YPT6 (second series), stronger effect = lower value 1 | S. cerevisiae deletion strains, locus YLR262C, strain YPT6, stronger effect = lower value 1.05 | S. cerevisiae deletion strains, locus YLR268W, strain sec22, stronger effect = lower value 1.04 | S. cerevisiae deletion strains, locus YLR320W, strain mms22, stronger effect = lower value 1.01 | S. cerevisiae deletion strains, locus YLR330W, strain CHS5, stronger effect = lower value 1.02 | S. cerevisiae deletion strains, locus YLR342W, strain FKS1 (second series), stronger effect = lower value 1.03 | S. cerevisiae deletion strains, locus YLR342W, strain FKS1, stronger effect = lower value 1.02 | S. cerevisiae deletion strains, locus YLR357W, strain rsc2, stronger effect = lower value 1.03 | S. cerevisiae deletion strains, locus YLR370C, strain arc18, stronger effect = lower value 1.02 | S. cerevisiae deletion strains, locus YLR371W, strain rom2, stronger effect = lower value 1.01 | S. cerevisiae deletion strains, locus YLR384C, strain iki3, stronger effect = lower value 1.03 | S. cerevisiae deletion strains, locus YLR418C, strain cdc73, stronger effect = lower value 1 | S. cerevisiae deletion strains, locus YML016C, strain PPZ1, stronger effect = lower value 1.01 | S. cerevisiae deletion strains, locus YML032C, strain rad52, stronger effect = lower value 0.996 | S. cerevisiae deletion strains, locus YML120C, strain ndi1, stronger effect = lower value 1.03 | S. cerevisiae deletion strains, locus YML124C, strain tub3, stronger effect = lower value 1 | S. cerevisiae deletion strains, locus YMR058W, strain fet3, stronger effect = lower value 1.02 | S. cerevisiae deletion strains, locus YMR078C, strain ctf18, stronger effect = lower value 1.01 | S. cerevisiae deletion strains, locus YMR125W, strain sto1, stronger effect = lower value 1.03 | S. cerevisiae deletion strains, locus YMR129W, stronger effect = lower value 1.02 | S. cerevisiae deletion strains, locus YMR205C, strain PFK2, stronger effect = lower value 1.02 | S. cerevisiae deletion strains, locus YMR223W, strain ubp8, stronger effect = lower value 0.99 | S. cerevisiae deletion strains, locus YMR231W, strain pep5, stronger effect = lower value 1.02 | S. cerevisiae deletion strains, locus YMR263W, strain SAP30, stronger effect = lower value 1.01 | S. cerevisiae deletion strains, locus YMR307W, strain GAS1, stronger effect = lower value 0.986 | S. cerevisiae deletion strains, locus YNL067W, strain RPL9B, stronger effect = lower value 1.01 | S. cerevisiae deletion strains, locus YNL071W, strain lat1, stronger effect = lower value 1.02 | S. cerevisiae deletion strains, locus YNL153C, strain GIM3, stronger effect = lower value 1.03 | S. cerevisiae deletion strains, locus YNL183C, strain NPR1, stronger effect = lower value 0.948 | S. cerevisiae deletion strains, locus YNL209W, strain ssb2, stronger effect = lower value 1.02 | S. cerevisiae deletion strains, locus YNL233W, strain BNI4, stronger effect = lower value 1.02 | S. cerevisiae deletion strains, locus YNL248C, strain rpa49, stronger effect = lower value 0.998 | S. cerevisiae deletion strains, locus YNL250W, strain rad50, stronger effect = lower value 1.01 | S. cerevisiae deletion strains, locus YNL271C, strain bni1, stronger effect = lower value 1.01 | S. cerevisiae deletion strains, locus YNL298W, strain CLA4, stronger effect = lower value 1.01 | S. cerevisiae deletion strains, locus YNL307C, strain MCK1, stronger effect = lower value 1.02 | S. cerevisiae deletion strains, locus YNL322C, strain KRE1 (second series), stronger effect = lower value 1.02 | S. cerevisiae deletion strains, locus YNL322C, strain KRE1, stronger effect = lower value 1.01 | S. cerevisiae deletion strains, locus YNR049C, strain mso1, stronger effect = lower value 1.02 | S. cerevisiae deletion strains, locus YNR052C, strain pop2, stronger effect = lower value 0.996 | S. cerevisiae deletion strains, locus YOL006C, strain TOP1, stronger effect = lower value 1.16 | S. cerevisiae deletion strains, locus YOL012C, strain htz1 1.12 | S. cerevisiae deletion strains, locus YOL147C, strain pex11, stronger effect = lower value 1 | S. cerevisiae deletion strains, locus YOR001W, strain rrp6, stronger effect = lower value 1.01 | S. cerevisiae deletion strains, locus YOR061W, strain CKA2, stronger effect = lower value 1.01 | S. cerevisiae deletion strains, locus YOR069W, strain VPS5, stronger effect = lower value 1.01 | S. cerevisiae deletion strains, locus YOR070C, strain gyp1, stronger effect = lower value 1.02 | S. cerevisiae deletion strains, locus YOR080W, strain dia2, stronger effect = lower value 1.03 | S. cerevisiae deletion strains, locus YOR083W, strain WHI5, stronger effect = lower value 0.993 | S. cerevisiae deletion strains, locus YOR106W, strain vam3, stronger effect = lower value 1.01 | S. cerevisiae deletion strains, locus YOR136W, strain idh2, stronger effect = lower value 0.999 | S. cerevisiae deletion strains, locus YOR144C, strain elg1, stronger effect = lower value 0.998 | S. cerevisiae deletion strains, locus YOR184W, strain ser1, stronger effect = lower value 0.994 | S. cerevisiae deletion strains, locus YOR231W, strain MKK1, stronger effect = lower value 0.959 | S. cerevisiae deletion strains, locus YOR265W, strain rbl2, stronger effect = lower value 1.02 | S. cerevisiae deletion strains, locus YOR270C, strain vph1, stronger effect = lower value 1.03 | S. cerevisiae deletion strains, locus YOR290C, strain snf2, stronger effect = lower value 0.999 | S. cerevisiae deletion strains, locus YOR316C, strain cot1, stronger effect = lower value 1.01 | S. cerevisiae deletion strains, locus YPL051W, strain arl3, stronger effect = lower value 1.01 | S. cerevisiae deletion strains, locus YPL055C, strain LGE1, stronger effect = lower value 1.03 | S. cerevisiae deletion strains, locus YPL078C, strain atp4, stronger effect = lower value 1.01 | S. cerevisiae deletion strains, locus YPL106C, strain sse1, stronger effect = lower value 1 | S. cerevisiae deletion strains, locus YPL240C, strain hsp82, stronger effect = lower value 1.02 | S. cerevisiae deletion strains, locus YPL241C, strain CIN2, stronger effect = lower value 1.01 | S. cerevisiae deletion strains, locus YPL256C, strain CLN2, stronger effect = lower value 0.962 | S. cerevisiae deletion strains, locus YPR119W, strain clb2, stronger effect = lower value 1.01 | S. cerevisiae deletion strains, locus YPR141C, strain kar3, stronger effect = lower value 1.01 | S. cerevisiae deletion strains, locus YPR163C, strain tif3, stronger effect = lower value 1 | S. cerevisiae deletion strains, locus YPR167C, strain met16, stronger effect = lower value 1.02 | S. cerevisiae deletion strains, strain wtn01, stronger effect = lower value 1.06 | S. cerevisiae strains, strain wild type, stronger effect = lower value 1.01

— PubChem BioAssay AID1159580 (chemical genetic matrix, 2015)
